Screens from PubChem.
BAZ2B inh = blocks human BAZ2B; Q9UIF8; AlphaScreen BAZ2B-H3K14Ac peptide displacement; Potency, µM (top dose mostly 114 µM), usual class: inhibitors; hit rate 4.4% among 360,000; AID 504333; note: nearly all actives have a fitted effect of over 60% in size
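Protein-peptide AlphaScreen: BAZ2B 50 nM, b-H3K14Ac 50 nM, 1x PBS pH 7.4 + 0.01% Tween-20. Preincubation 30 min RT; cpd 30 min RT (top 110 uM); beads 20 min RT, light-protected.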
GLS inhibitor = blocks human kidney-isoform glutaminase activity | O94925 | GLS enzymatic activity, qHTS titration | Potency, µM (titrated, usually from 45.5 µM), usual class: inhibitors | hit rate 0.21% among 410,000
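Glutamate formation by hKGA was monitored fluorometrically using coupled glutamate oxidase, HRP and Amplex Red. Substrate was added as 1 mM L-glutamine solution; incubation was 30 min at RT after an initial read.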
G9a block = G9a (human) methyltransferase inhibition; Q96KQ7; G9a H3K9 monomethylation, AlphaScreen, 2 h; Potency, µM (top dose mostly 102 µM), usual class: inhibitors; hit rate 8.8% among 350,000; note: nearly all actives have a fitted effect of over 75% in size
Target sequence (Q96KQ7 913-1193 limits assumed): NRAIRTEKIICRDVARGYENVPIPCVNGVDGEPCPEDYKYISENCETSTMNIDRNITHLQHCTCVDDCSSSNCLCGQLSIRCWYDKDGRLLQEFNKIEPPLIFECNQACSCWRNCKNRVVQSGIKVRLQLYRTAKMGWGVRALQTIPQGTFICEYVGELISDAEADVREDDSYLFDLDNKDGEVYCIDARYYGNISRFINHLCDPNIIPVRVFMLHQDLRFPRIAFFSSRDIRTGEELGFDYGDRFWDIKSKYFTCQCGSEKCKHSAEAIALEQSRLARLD
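AlphaScreen read-out: biotin-H3K9 peptide (500 nM) methylation by 20 nM enzyme with 20 uM SAM, 2 h at room temperature after 15 min compound preincubation; anti-monomethyl H3K9 antibody plus donor/acceptor beads, 10 min dark.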
HP1b binding inh = inhibitors of HP1-beta chromodomain binding to methylated histone tails | P83916 | AlphaScreen HP1-beta / biotin-H3K9me3 peptide binding | Potency, µM (highest dose often 114 µM), hits mostly inhibitors | hit rate 0.56% among 390,000; note: nearly all actives have a fitted effect of over 70% in size
Target sequence (P83916 whole entry, looked up): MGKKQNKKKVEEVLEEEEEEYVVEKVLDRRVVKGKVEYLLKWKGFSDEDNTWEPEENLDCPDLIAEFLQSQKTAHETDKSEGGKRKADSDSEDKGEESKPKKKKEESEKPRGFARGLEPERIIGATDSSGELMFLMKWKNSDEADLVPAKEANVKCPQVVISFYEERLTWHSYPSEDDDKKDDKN
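Compound inhibition of the preformed complex between 50 nM HP1-beta and 50 nM biotinylated H3K9me3 peptide was read by AlphaScreen. Buffer was PBS pH 7.4 with 0.01% Tween-20. Incubations ran 30 min at room temperature, with 10 ug/mL donor/acceptor beads.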
JMJD2A Tudor inh = inhibitors of human JMJD2A Tudor domain. O75164. AlphaScreen JMJD2A-Tudor / H3K4me3 peptide binding. Potency, µM (titrated, usually from 114 µM), hits mostly inhibitors. hit rate 4.4% among 390,000. AID 504339; note: nearly all actives have a fitted effect of over 50% in size
Large screens that a line does not name were inactive. A selection: hits, their analogues and other compounds. The true share with any hit is near 10%. Calls come from the whole dose curve; as a rule, active = well fitted curve in the direction sought with a large enough effect; inconclusive = small, poorly fitted or top-dose-only effect, or another doubt; inactive = no such curve, though single readings can be large; an effect the other way counts as inactive or inconclusive.

COc1ccccc1/C=C/C=N/n1c(-c2cc(-c3ccccc3)n[nH]2)n[nH]c1=S	G9a block inconclusive, JMJD2A Tudor inh inconclusive
O=C1C(Nc2cccc(O)c2)=C(N2CCCCC2)C(=O)c2ccccc21	BAZ2B inh 22µM, HP1b binding inh 22µM, JMJD2A Tudor inh 14µM (no result: G9a block)
COc1cc(/C=C/C(=O)OCC(=O)N2CCC(Cc3ccccc3)CC2)ccc1O	GLS inhibitor inconclusive
Cc1cc2n(n1)SC(Nc1ccc(F)cc1)N2 (stereo not given)	G9a block 1.4µM, JMJD2A Tudor inh 20µM
O=C(COc1ccccc1[N+](=O)[O-])NCC1(N2CCOCC2)CCCCC1	none (no result: BAZ2B inh, G9a block)
Cc1ccc(NC(=O)c2nccnc2C(=O)O)cc1C	BAZ2B inh inconclusive, G9a block 44.7µM
COc1ccc(Nc2nc(C)cc(C)n2)cc1Cl	G9a block inconclusive
O=C(CN1C(=O)CSc2ccccc21)Nc1ccc2c(c1)OCCO2	BAZ2B inh inconclusive, G9a block inconclusive, JMJD2A Tudor inh inconclusive
Cc1cncn1CCc1nc2c3ccccc3nc(SCC(=O)Nc3ccc(F)cc3)n2n1	none
O=C(CCN1CCOCC1)Nc1cccc(Br)c1	none
COc1ccc(CN2CCN(Cc3c[nH]c4ccccc34)CC2)cc1	BAZ2B inh 20µM, G9a block inconclusive, HP1b binding inh 35µM, JMJD2A Tudor inh 0.79µM
CC1=C(C(=O)Nc2ccccc2)C(c2ccncc2)C(C#N)=C(SCC(=O)NC2CC2)N1 (stereo not given)	G9a block 28µM
[O-]C(=C(C(=S)Nc1cccc2ccccc12)[n+]1cccc(CO)c1)c1ccc(Cl)s1	none (no result: BAZ2B inh, G9a block)
CCOC(=O)/C(=N/Nc1ccc(Cl)cc1)Sc1nnnn1-c1ccc(C)cc1	BAZ2B inh inconclusive
COc1ccc(NC(=O)Cc2csc(NC(=O)Nc3ccccc3OC)n2)c(OC)c1	BAZ2B inh inconclusive, G9a block 50µM, JMJD2A Tudor inh inconclusive
COc1cc(C(=O)Nc2ccc(OCC(=O)N3CCOCC3)cc2C)cc(OC)c1OC	none
COC(=O)c1ccccc1NC(=O)C1=CC(c2cccs2)=NS(=O)(=O)N1C	none
Cc1ccc(C(=O)OCC(=O)c2ccc(S(=O)(=O)N3CCCCC3)cc2)o1	G9a block 50µM, JMJD2A Tudor inh inconclusive
OCCN(Cc1ccccc1)Cc1cccc(Cl)c1Cl	BAZ2B inh 50µM, G9a block inconclusive, HP1b binding inh inconclusive, JMJD2A Tudor inh 10µM
COc1cc(C(c2nnnn2C2CCCC2)N2CCN(C)CC2)cc(OC)c1OC (stereo not given)	BAZ2B inh inconclusive
O=C(CCNc1ccc(Cc2ccncc2)cc1)c1cccc([N+](=O)[O-])c1	BAZ2B inh 25µM, G9a block 8.9µM, HP1b binding inh inconclusive, JMJD2A Tudor inh 45µM
CNc1nc(-c2ccc3c(c2)CCN3C(=O)c2ccccc2F)c(C)s1	G9a block 35µM
CC(NC(=O)CCn1c(=S)[nH]c2ccsc2c1=O)c1ccccc1 (stereo not given)	G9a block 28µM
COc1cc(/C=N\NC(=O)CC#N)ccc1OC/C=C/c1ccccc1	BAZ2B inh 56µM, JMJD2A Tudor inh 79µM
O=C(O)c1cc2c(cc1NC(=O)c1c(F)cccc1F)OCCCO2	G9a block inconclusive
CN(C)CCNc1ccc(CO)c2sc3ccc(O)cc3c(=O)c12	HP1b binding inh 71µM, JMJD2A Tudor inh 50µM (no result: BAZ2B inh, G9a block)
Cc1ccc(-n2cc3c(=O)n(C)c(=O)n(C)c3c2)cc1C	G9a block 45µM
O=C(c1ccco1)N1CCN(C(=O)c2ccc(CS(=O)c3ccc(Br)cc3)o2)CC1 (stereo not given)	none (no result: BAZ2B inh, G9a block, HP1b binding inh, JMJD2A Tudor inh)
O=C(O)c1ccccc1C(=O)NCC(O)c1ccccc1 (stereo not given)	G9a block 7.9µM
O=C(NC1CCCC1)C(c1cccnc1)N(C(=O)c1ccco1)c1cccc(F)c1 (stereo not given)	none
O=C(Oc1ccc(C(=S)N2CCOCC2)cc1Br)c1cc(Cl)ccc1Cl	G9a block 44.7µM
C=CCn1c(C)cc(C(=O)COC(=O)/C=C/c2c(C)nn(C3CCS(=O)(=O)C3)c2Cl)c1C (stereo not given)	BAZ2B inh inconclusive, G9a block inconclusive, JMJD2A Tudor inh inconclusive
C[C@@]12CC[C@@H]3c4ccc(O)cc4CC[C@H]3[C@H]1CC[C@H]2O	none (no result: BAZ2B inh, GLS inhibitor, HP1b binding inh, JMJD2A Tudor inh)
Cc1cc(NC(=O)CSc2cc(Cl)ccc2Cl)n(-c2ccccc2)n1	none
Cc1c(C)c2c(OCC(=O)NCC(=O)NCC(=O)O)cc3c(c2oc1=O)CCC(C)(C)O3	GLS inhibitor inconclusive, JMJD2A Tudor inh 20µM
O=C(NCCCn1ccnc1)c1ccncc1	BAZ2B inh 56.2µM
COc1ccc(NC(=O)CSc2sc3c(O)cc(=O)[nH]c3c2C#N)c(OC)c1	BAZ2B inh 79µM, G9a block 79µM, HP1b binding inh inconclusive, JMJD2A Tudor inh inconclusive
CCOC(=O)c1c2c3c(cccc3[nH]c1=O)C(=O)c1ccccc1-2	G9a block 56µM
Cc1cc(C)c(NS(=O)(=O)c2cccc3cccnc23)c(C)c1	G9a block inconclusive
Cc1cc(C)n2c(NCc3ccccc3)c(-c3cc4ccccc4o3)nc2n1	none (no result: BAZ2B inh, G9a block, HP1b binding inh, JMJD2A Tudor inh)
Cc1ccc(Cn2c(N/N=C/c3ccncc3)nc3c2c(=O)n(C)c(=O)n3C)cc1	GLS inhibitor inconclusive, HP1b binding inh inconclusive
O=C(NNC(=S)Nc1ccc(F)cc1)c1cccc([N+](=O)[O-])c1	G9a block 45µM
CCCCN(C)S(=O)(=O)c1ccc(C(=O)Nc2nnc(CSC)o2)cc1	BAZ2B inh inconclusive, JMJD2A Tudor inh 79.4µM (no result: G9a block)
S=c1[nH]c2ccccc2n1Cc1ccccc1	HP1b binding inh inconclusive, JMJD2A Tudor inh inconclusive (no result: G9a block)
Cc1c(C(=O)N2CCN(C(=O)c3ccco3)CC2)sc2nc(-c3ccc(F)cc3)cn12	G9a block 39.8µM
Cc1ccccc1Cn1cc(NC(=O)c2cc(C3CC3)on2)cn1	BAZ2B inh inconclusive, G9a block 39.8µM
CCn1c(CCNC(=O)c2cccs2)nnc1SCC(=O)c1ccc(OC)cc1	HP1b binding inh inconclusive, JMJD2A Tudor inh 28.2µM (no result: BAZ2B inh, G9a block)
NS(=O)(=O)c1ccc2nc(NC(=O)Nc3ccc(F)cc3)sc2c1	G9a block 50.1µM
COc1cccc(NC(=O)CCC2CCN(C(=O)c3cncs3)CC2)c1	G9a block 40µM
CCOc1ccccc1-n1c(CN2CCN(C(=O)c3ccco3)CC2)nc2ccccc2c1=O	G9a block 14.1µM
Nn1c(SCc2cn3cc(Cl)ccc3n2)nnc1-c1ccncc1	G9a block 45µM
COc1ccc(NC(C)=O)cc1S(=O)(=O)Nc1ccccc1C(=O)NCCc1ccccc1	none
COc1cccc(CN2CCc3nc(Nc4ccc5c(c4)OCCO5)ncc3C2)c1OC	BAZ2B inh 35µM, G9a block inconclusive, HP1b binding inh inconclusive, JMJD2A Tudor inh 56µM
Cc1ccc(OCC(=O)Nc2cc(Cl)ccc2-n2cncn2)c(C)c1	none (no result: BAZ2B inh, G9a block, HP1b binding inh, JMJD2A Tudor inh)
